TDP43 rescue – rescues yeast growth from TDP-43 toxicity | Potency, µM (top dose mostly 46.1 µM), for the others: at the highest dose growth rescue (activation), most hits filed as activators | 410,000 tested, 1.8% active | TDP-43 expressing yeast growth rescue, BacTiter-Glo, 24 h; note: % of control where 0% means no effect; nearly all actives have a fitted effect of over 50% in size
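Cell-based yeast growth screen: TDP-43 expression induced in galactose, inoculum OD600=0.02 after raffinose pregrowth to mid-log. Read-out BacTiter-Glo luminescence at 24 hr, 30 deg C; inhibition of toxicity seen as signal increase.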
aSyn rescue – alpha-synuclein toxicity inhibition in yeast; Yeast expressing alpha-synuclein, growth rescue, BacTiter-Glo, 24 h; Potency, µM (doses to about 46.1 µM), for inactives: at the top dose growth rescue (activation), most hits filed as activators; 370,000 tested, 0.14% active; AID 652106; note: % of control where 0% means no effect; nearly all actives have a fitted effect of over 65% in size
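Screening used galactose-induced yeast with toxic alpha-synuclein levels, exposed to compound for 24 hr at 30 deg C. Cell growth, read with BacTiter-Glo luminescence, gave the measured signal.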
Abeta yeast res – restores growth of yeast expressing A-beta42 peptide. yeast expressing A-beta42, growth rescue, OD600, 48 h; response scale: 0% DMSO, 100% iron-clioquinol control. AID 1347071. Potency, µM (series often up to 46.1 µM), most hits filed as activators. 410,000 tested, 0.063% active; note: nearly all actives have a fitted effect of over 55% in size
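Yeast A-beta toxicity model in growth medium with pinned compounds, 48 h at 30 C; growth read as absorbance at 600 nm. Normalized to FeCl3/clioquinol equimolar mix (positive) and DMSO (negative).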
FUS yeast rescue – rescues growth of FUS-expressing yeast; S. cerevisiae FUS-expressing, growth rescue, OD600, 24 h; Potency, µM (top dose mostly 76.6 µM), hits mostly activators; 390,000 tested, 0.24% active; AID 1347120;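 note: plate controls were DMSO vehicle for no effect and reference control for full effect; nearly all actives have a fitted effect of over 55% in size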
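FUS-expressing yeast, raffinose-pregrown, induced in 2% galactose minimal medium at OD 0.005; compounds in a dilution series, 24hr at 30C. Growth restoration read as absorbance at 600 nm. CP55940 positive control, DMSO negative.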
Mito fusion act – blocks mitochondrial division or promotes mitochondrial fusion | S. cerevisiae fusion-defective mutant growth rescue, CellTiterGlo 48 h | Potency, µM (series often up to 46.1 µM), without a hit: at the highest dose growth rescue (activation), usual class: activators | 320,000 tested, 0.23% active; note: % of control where 0% means no effect; nearly all actives have a fitted effect of over 45% in size
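Read-out: ATP-based luminescence (CellTiterGlo, 10 min ambient) reporting growth of fusion-defective ts yeast after 48 hours at 37C on glycerol/ethanol YPEG medium in the presence of compound.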
Starred values were filed as active, the others as inactive. Only some compounds are listed: those with a hit (about 2.2% of all), similar ones and a draw of the others. Calls come from the whole dose curve; as a rule, active = well fitted curve in the direction sought with a large enough effect; inconclusive = small, poorly fitted or top-dose-only effect, or another doubt; inactive = no such curve, though single readings can be large; an effect the other way counts as inactive or inconclusive. Potency is the fitted concentration of half-maximal effect.

CCCCc1nnc(SCc2cc(=O)c3cc(C(=O)OCC)ccc3[nH]2)n1C was read as TDP43 rescue 16%, Abeta yeast res inactive and FUS yeast rescue inactive.
Screening Cc1ccccc1Nc1c(-c2ccc(O)cc2)nc2c(C)cccn12 returned TDP43 rescue 2%, Abeta yeast res inactive and FUS yeast rescue inactive.
Screening O=C(NC1CCCc2c1cnn2-c1ccc(F)cc1F)c1cccs1 (stereo not given) returned FUS yeast rescue inactive.
For CC(=O)N1CCCc2cc(S(=O)(=O)N3CCCC(C(=O)N4CCN(c5ccccc5)CC4)C3)ccc21 (stereo not given) the results were TDP43 rescue 11%, aSyn rescue 0%, Abeta yeast res inactive, FUS yeast rescue inactive and Mito fusion act 7%.
`Cc1cccc(NC(=O)c2ccc(CNS(=O)(=O)c3ccc4c(c3)C(C)(C)C(=O)N4C)cc2)c1` gave TDP43 rescue 20%, Abeta yeast res inactive and FUS yeast rescue inactive.
For Cc1ccc(NC(=O)c2ccccc2)cc1C the results were TDP43 rescue -14%, aSyn rescue -1%, Abeta yeast res inactive, FUS yeast rescue inactive and Mito fusion act 4%.
Screening CC(=O)CC[C@H]1CC[C@]2(CCCN(C(=O)C(C)(C)C)C2)O1 returned FUS yeast rescue inactive.
`CC(C)c1nc(SCC(=O)N2CCCC2)c2c(=O)n(C)c(=O)n(C)c2n1` gave TDP43 rescue -26%, aSyn rescue 3.5µM*, Abeta yeast res inactive and FUS yeast rescue inactive.
Screening Cc1ccc2nc(NC(=O)C3=NN(c4ccccc4)C(=O)CC3)sc2c1 returned TDP43 rescue 16µM*, aSyn rescue -1%, Abeta yeast res inactive, FUS yeast rescue inconclusive and Mito fusion act 30%.
Screening Nc1nonc1C(=O)N/N=C/c1cc(Br)ccc1O returned TDP43 rescue 2.8µM*, aSyn rescue inconclusive, Abeta yeast res 10µM*, FUS yeast rescue inactive and Mito fusion act 26%.
Screening O/N=C(/C[n+]1csc2ccccc21)c1ccccc1 returned aSyn rescue -8%.
For O=C(O)/C=C/C(=O)Nc1ccc2c(c1)C(=O)c1ccccc1C2=O the results were TDP43 rescue inconclusive, aSyn rescue 22µM*, Abeta yeast res inconclusive, FUS yeast rescue inactive and Mito fusion act 6%.
`COc1cc(C)c(S(=O)(=O)N2CCN(C)CC2)cc1C` gave TDP43 rescue 12%, aSyn rescue 2%, Abeta yeast res inactive, FUS yeast rescue inactive and Mito fusion act 0%.
Screening CC(C)=CC(=O)O[C@@H]1Cc2cc3ccc(=O)oc3cc2OC1(C)C returned TDP43 rescue 14µM*, aSyn rescue 8%, Abeta yeast res inactive, FUS yeast rescue inactive and Mito fusion act 9%.
CCOc1ccccc1C(=O)Nc1ccc2nc(N3CCN(c4ncccn4)CC3)cc(C)c2c1 was read as TDP43 rescue 18µM*, aSyn rescue -15%, Abeta yeast res inactive and FUS yeast rescue inactive.
Screening Cc1ccc(Cl)cc1N(C)C(=O)c1cc2ccc3cccnc3c2[nH]1 returned TDP43 rescue 25µM*, Abeta yeast res inactive and FUS yeast rescue inconclusive.
`COc1ccccc1Nc1nc(N)nc(CSC(=S)N2CC(C)CC(C)C2)n1` (stereo not given) gave TDP43 rescue 25µM*, aSyn rescue 0%, Abeta yeast res inactive, FUS yeast rescue inactive and Mito fusion act inconclusive.
`Cc1ccc(OCc2cc(C(=O)N3CCC(C(O)C(C)C)CC3)no2)cc1C` (stereo not given) gave TDP43 rescue 16µM*, aSyn rescue 12%, Abeta yeast res inactive, FUS yeast rescue inconclusive and Mito fusion act -17%.
Screening Cc1ccc2c(c1)N(C(=O)CCC(=O)NCc1cccc(Cl)c1)CC(C)O2 (stereo not given) returned TDP43 rescue inconclusive, aSyn rescue -6%, Abeta yeast res inactive, FUS yeast rescue inactive and Mito fusion act 16µM*.
`CCCN1C(=O)/C(=C2\SC(N3CCCCC3)=NC2=O)c2ccccc21` gave TDP43 rescue -12%, aSyn rescue -10%, Abeta yeast res inactive, FUS yeast rescue inactive and Mito fusion act 16%.
For CCC12CC3CC(C1)CC(C(=O)O)(C3)C2 the results were TDP43 rescue 14µM*, aSyn rescue 0%, Abeta yeast res inactive, FUS yeast rescue inactive and Mito fusion act -4%.
Screening CC1CC(=O)c2c(cc3c(-c4c(O)cc(O)c5c(O)c6c(cc45)OC(C)CC6=O)c(O)cc(O)c3c2O)O1 (stereo not given) returned TDP43 rescue 35µM*, aSyn rescue -21%, Abeta yeast res inactive, FUS yeast rescue inactive and Mito fusion act -6%.

Screening data from PubChem.
